Results on 13 compounds are retold here after PubChem BioAssay.

Calls of active or inactive are those of the source. Unless noted, the rule behind the calls is not given here.

Assay [1] is described as follows: resazurin metabolic signal in HepG2 cells – cell-based, resazurin fluorescence, 24 h, PK04 Diversity Set, profiling panel (AID 1172). Note: test concentration not given here. The following applies: HepG2 viability, higher = more signal. In general terms: The colour change of resazurin is a common sign of viable cells or microbes.
Assay [2] in a line: budding yeast growth changes without added modifier – OD600, strain BY4716, 24 h, basal condition, primary screen (AID 1173). Particulars: S. cerevisiae BY4716 growth, OD600, 24 h; higher = more signal, called active from +8 up or from −8 down.
Assay [3] is described as follows: viability profiling in MM1S myeloma cells – cell-based, resazurin fluorescence, basal, 24 h, PK04 Diversity Set, profiling panel (AID 1174).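 Note: MM1S multiple myeloma cell line; test concentration not given here.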 Particulars: higher = more signal, called active from +8 up or from −8 down.
The target in assay [4] is Dihydroorotate dehydrogenase (quinone), mitochondrial (Plasmodium falciparum (isolate 3D7)) (UniProt Q08210). Kind of assay: inhibition of P. falciparum DHODH – biochemical, C-terminal His tag, absorbance 600 nm, primary screen (AID 1175).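 Note: recombinant parasite enzyme with a five histidine tag at its C terminus; test concentration not given here.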 Particulars: PfDHODH enzyme, DCIP absorbance 600 nm; higher = more signal, called active from +8 up or from −8 down.
Sequence of Dihydroorotate dehydrogenase (quinone), mitochondrial (Plasmodium falciparum (isolate 3D7)) (Q08210 whole entry, looked up): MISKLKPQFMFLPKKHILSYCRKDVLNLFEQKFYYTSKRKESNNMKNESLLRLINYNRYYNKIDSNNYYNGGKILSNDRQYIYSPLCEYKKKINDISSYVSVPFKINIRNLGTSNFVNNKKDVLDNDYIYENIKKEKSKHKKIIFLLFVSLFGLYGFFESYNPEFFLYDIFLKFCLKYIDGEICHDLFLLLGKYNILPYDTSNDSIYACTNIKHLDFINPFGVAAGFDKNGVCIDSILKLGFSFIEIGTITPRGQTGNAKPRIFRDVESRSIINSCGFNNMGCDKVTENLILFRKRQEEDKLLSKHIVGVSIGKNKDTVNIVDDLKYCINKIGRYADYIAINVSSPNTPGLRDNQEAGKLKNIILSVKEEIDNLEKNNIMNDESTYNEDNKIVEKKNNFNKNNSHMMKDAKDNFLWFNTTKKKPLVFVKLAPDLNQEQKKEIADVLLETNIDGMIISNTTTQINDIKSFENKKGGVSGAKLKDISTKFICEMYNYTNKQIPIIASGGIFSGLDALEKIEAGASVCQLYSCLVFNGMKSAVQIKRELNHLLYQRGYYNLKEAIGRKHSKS
The nature of assay [5]: inhibition of PAO1 biofilm formation – strain PAO1, LB-PBS medium, absorbance 600 nm, primary screen (AID 1176). Note: test concentration not given here. Particulars: P. aeruginosa PAO1 growth/biofilm, A600, 12 h; higher = more signal.
Assay [6] in a line: growth modulation of vineyard yeast isolate – strain RM11-1a, OD600, basal, 24 h, primary screen (AID 1177).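 Note: cultures grown under basal conditions with no added stressor; test concentration not given here.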 Particulars: S. cerevisiae RM11-1a growth, OD600, 24 h; higher = more signal, called active from +8 up or from −8 down.
Assay [7] is described as follows: growth of efflux-deficient E. coli DRC39 – strain DRC39, OD650, 24 h, E. coli filamentation inducers, primary screen (AID 1178).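 Note: growth measured as culture turbidity by optical density at 650 nm; test concentration not given here.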 Particulars: E. coli DRC39 acrAB, higher = more signal, called active from +8 up or from −8 down.
Assay [8] in a line: growth of efflux-deficient E. coli DRC39 – strain DRC39, OD650, 48 h, E. coli filamentation inducers, primary screen (AID 1179).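 Note: screen aims at cell division blockers that make cells filament.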 The following applies: E. coli DRC39 delta-acrAB growth, higher = more signal, called active from +8 up or from −8 down.
A short description of assay [9]: viability profiling in RPMI8226 myeloma cells – cell-based, resazurin fluorescence, basal, 24 h, PK04 Diversity Set, profiling panel (AID 1180).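 Note: RPMI8826 multiple myeloma cell line at 5000 cells per well; test concentration not given here.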 Particulars: higher = more signal.
The target in assay [10] is E3 ubiquitin-protein ligase XIAP (Homo sapiens) (UniProt P98170). Kind of assay: small molecules binding XIAP protein – biophysical, small-molecule microarray, fluorescence 635 nm, primary screen (AID 1181).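 Note: score merges 667 nm emission and signal to noise over triplicate slides.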 The following applies: higher = more signal.
Sequence of E3 ubiquitin-protein ligase XIAP (Homo sapiens) (P98170 whole entry, looked up): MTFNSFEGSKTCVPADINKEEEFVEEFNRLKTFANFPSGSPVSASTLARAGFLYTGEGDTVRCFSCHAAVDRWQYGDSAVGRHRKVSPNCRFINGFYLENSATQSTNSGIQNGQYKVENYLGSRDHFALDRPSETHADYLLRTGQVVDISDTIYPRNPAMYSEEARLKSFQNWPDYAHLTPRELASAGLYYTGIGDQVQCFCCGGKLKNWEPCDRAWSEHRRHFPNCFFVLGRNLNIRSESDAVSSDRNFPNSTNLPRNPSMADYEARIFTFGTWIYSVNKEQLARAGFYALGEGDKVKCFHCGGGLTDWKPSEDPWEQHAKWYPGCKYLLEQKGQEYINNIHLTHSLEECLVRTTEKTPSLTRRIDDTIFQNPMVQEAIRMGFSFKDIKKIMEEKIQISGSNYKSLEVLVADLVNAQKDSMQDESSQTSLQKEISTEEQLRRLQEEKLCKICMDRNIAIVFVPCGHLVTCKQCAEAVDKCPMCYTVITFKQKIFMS

As to `CC(C)=CCCC(C)=CCON=C1C[C@@H](O)[C@@H](O)[C@@H]2[C@@H]3C(=O)N(c4ccc(F)cc4F)C(=O)[C@@H]3CC[C@@H]12`, the z-score in assay [1] is 0.387; in assay [2], -1.38 (inactive); in assay [3], 0.77 (inactive); in [5], 0.519 (inactive); in [6], 0.225 (inactive); in assay [7], 0.781 (inactive). In addition, the z-score was 0.345 (inactive) in assay [8] and 0.75 in [9]. The composite z-score in assay [4] is 0.263 (inactive); in [10], -0.336.
For the compound `COC(=O)CC=C[C@H](C)[C@@H](OCc1cccc(Br)c1)[C@@H](C)[C@H](OC)C1CCCCC1`, the z-score in [1] is -0.363; in assay [2] it was -0.949 (inactive); in assay [3], 0.0742 (inactive); in assay [5], -1.16 (inactive); in [6], 0.161 (inactive); in [7], 0.474 (inactive). In addition, the z-score in [8] was -0.596 (inactive); in assay [9] it was -0.171. Moreover, the composite z-score in assay [4] is -0.498 (inactive); in assay [10], -0.318.
With `COc1ccc(O[C@H]2C=C[C@@H](c3ccccc3)O[C@@H]2CON=C(C)CCN2CCc3nc(-c4ccccc4)c(-c4ccccc4)cc3C2)cc1`, the z-score in assay [1] is 0.449; in assay [2] it was -0.606 (inactive); in assay [3], -0.159 (inactive); in [5], 0.135 (inactive); in [6] it was 1.21 (inactive); in assay [7] it was -0.166 (inactive). For the same compound, the z-score in assay [8] is -1.89 (inactive); in [9], 0.382. Also, the composite z-score was 0.503 (inactive) in [4] and -0.0536 in assay [10].
Turning to `CO[C@H]1COC(=O)CCC[C@@H](C)[C@H](OC)COC(=O)[C@@H]2CCCN2C(=O)CC=C[C@@H]1C`, the z-score in assay [1] is -0.145; in [2], -0.723 (inactive); in [3], 0.435 (inactive); in assay [5] it was -1.04 (inactive); in [6], -1.04 (inactive); in assay [7], -0.367 (inactive). Moreover, the z-score in assay [8] was -0.459 (inactive); in assay [9] it was 0.826. For the same compound, the results for the composite z-score in assay [4] and in assay [10] were -0.44 (inactive) and -0.135, respectively.
Consider `C#CCCCON=C1[C@H]2CCn3c(=O)n(C)c(=O)n3[C@H]2[C@H](O)[C@@H]2O[C@H]12`, for which the z-score in assay [1] is -1.33; in assay [2], -0.492 (inactive); in assay [3], -1.59 (inactive); in assay [5], -0.568 (inactive); in assay [6], 0.956 (inactive); in [7] it was 0.0518 (inactive). Further, the z-score in assay [8] was 0.385 (inactive); in [9] it was -1.93. The figures for the composite z-score in assay [4] and in assay [10] were -0.511 (inactive) and -0.391, respectively.
Regarding `C=CC[C@@H]1C=C[C@H](ON=C(C)CCC(=O)OC[C@H]2O[C@H](C#Cc3ccccc3)C=C[C@@H]2Oc2ccc(C)cc2)[C@@H](CO)O1`, the z-score in assay [1] was -0.0055; in [2], 1.09 (inactive); in assay [3], 0.212 (inactive); in assay [5] it was -0.242 (inactive); in [6], 1.23 (inactive); in assay [7] it was 0.911 (inactive). Further, the z-score in [8] is -1.55 (inactive); in assay [9], -0.177. Further, the composite z-score in [4] is 0.103 (inactive); in [10], 0.132.
Consider `CO[C@H]1COC(=O)CC=C[C@@H](C)[C@H](NS(=O)(=O)c2ccc(C)cc2)COC(=O)CCC[C@@H]1C`, for which the z-score in [1] is 0.703; in assay [2], -0.99 (inactive); in assay [3], 1.01 (inactive); in [5], -0.361 (inactive); in [6], -0.5 (inactive); in [7] it was 0.0468 (inactive). The z-score in [8] was 0.0191 (inactive); in [9], 0.545. Besides, the composite z-score in [4] is -0.242 (inactive); in assay [10], 0.0797.
With `C#CCCCON=C1[C@H]2CCn3c(=O)n(-c4ccccc4)c(=O)n3[C@H]2[C@H](O)[C@@H]2O[C@H]12`, the z-score is -0.775 in assay [1]; -1.34 (inactive) in [2]; -2.23 (inactive) in [3]; 0.352 (inactive) in [5]; -1.93 (inactive) in assay [6]; -0.536 (inactive) in assay [7]. The z-score in assay [8] is -0.231 (inactive); in [9], -1.7. Further, the composite z-score in assay [4] is -1.16 (inactive); in assay [10] it was -0.147.
Regarding `CON=CC[C@@H]1C=C[C@H](OC(C)=O)[C@@H](COC(C)=O)O1`, the z-score in assay [1] was -0.144; in [2], -0.0768 (inactive); in assay [3], 0.0181 (inactive); in assay [5] it was -0.0903 (inactive); in assay [6], 0.964 (inactive); in assay [7], 0.736 (inactive). In addition, the results for the z-score in [8] and in assay [9] were -1.17 (inactive) and -0.143, respectively. Moreover, the composite z-score in assay [4] is -1.1 (inactive); in assay [10], 0.502.
For the compound `COC(=O)CC=C[C@@H](C)[C@@H](C=NO[C@H](C)c1cn([C@H](CO)Cc2ccccc2)nn1)OC`, the z-score was 0.167 in [1]; -0.285 (inactive) in assay [2]; -0.242 (inactive) in [3]; 0.368 (inactive) in assay [5]; -0.212 (inactive) in [6]; 0.0343 (inactive) in assay [7]. Also, the values for the z-score in assay [8] and in assay [9] were -0.265 (inactive) and 0.261, respectively. Also, the values for the composite z-score in assay [4] and in assay [10] were -0.184 (inactive) and -0.142, respectively.
On to `O=C1[C@H]2[C@H]3[C@H](O)[C@H](O)CC(=NOCc4ccccc4)[C@H]3CC[C@H]2C(=O)N1Cc1ccc2c(c1)OCO2`, for which the z-score in assay [1] was 0.616; in assay [2] it was -0.0033 (inactive); in [3], 0.13 (inactive); in assay [5], -0.695 (inactive); in assay [6], 0.0065 (inactive); in assay [7], 0.698 (inactive). Moreover, the z-score was -1.38 (inactive) in assay [8] and 0.129 in assay [9]. The composite z-score in [4] was -0.51 (inactive); in assay [10], -0.0663.
Turning to `CCOC(=O)[C@H](CC(C)C)NC(=O)CCC1CC(OC(=O)NCc2cccc3ccccc23)CC2(CCCC(COC(=O)NCCc3ccc(Cl)cc3)O2)O1` (stereo not given in full), the z-score in assay [1] is 0.568; in [2], -1.89 (inactive); in [3], 1.15 (inactive); in assay [5], 0.262 (inactive); in assay [6], -1.2 (inactive); in assay [7], 0.389 (inactive). The z-score in assay [8] is -0.214 (inactive); in assay [9], 1.3. For the same compound, the results for the composite z-score in assay [4] and in assay [10] were -1.16 (inactive) and -0.0559, respectively.
Turning to `CCOC(=O)[C@H](Cc1ccccc1)NC(=O)CCC1CC(OC(=O)NCc2cccc3ccccc23)CC2(CCCC(COC(=O)NCC(c3ccccc3)c3ccccc3)O2)O1` (stereo not given in full), the z-score in assay [1] was 0.812; in assay [2] it was -0.38 (inactive); in [3], 0.923 (inactive); in assay [5], -0.163 (inactive); in assay [6], -0.714 (inactive); in assay [7], -0.371 (inactive). The z-score is -0.661 (inactive) in assay [8] and 1.27 in [9]. Also, the composite z-score in assay [4] is -0.305 (inactive); in [10] it was 0.0655.
